Results reported in PubChem BioAssay (Tox21).
“And” between values parts separate entries of the source, which are not always exact repeats. Equal values may be shown once. Results filed as inconclusive are left out. The source made the active and inactive calls. Unless noted, calls come from the whole dose curve; as a rule, active = well fitted curve in the direction sought with a large enough effect in the repeat runs; inconclusive = weak or mixed curves; inactive = no such curve, though single readings can be large; an effect the other way counts as inactive or inconclusive.

What was measured:
[1] = qHTS assay to identify small molecule antagonists of the glucocorticoid receptor (GR) signaling pathway - cell viability counter screen (AID 720693); note: nearly all actives have a fitted effect of over 55% in size; note: potency is the fitted concentration of half-maximal effect
[2] = qHTS assay to identify small molecule antagonists of the androgen receptor (AR) signaling pathway - cell viability counter screen (AID 743033; note: nearly all actives have a fitted effect of over 45% in size; note: potency is the fitted concentration of half-maximal effect)
[3] = target: Androgen receptor (Homo sapiens) (UniProt P10275); test: qHTS assay to identify small molecule agonists of the androgen receptor (AR) signaling pathway (AID 743036; active = well fitted activation curve with a large enough effect in the signal ratio in the repeat runs, with a control signal flat, not every such curve was filed as active; the % refers to the signal ratio)
In short: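 In this Tox21 qHTS, 2,000 HEK293 AR-bla cells per well were incubated with compounds for 16 h at 37C and 5% CO2. Fluorescence intensity was recorded 2 h after adding LiveBLAzer B/G FRET substrate at room temperature.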

[4] = target: Androgen receptor (Homo sapiens) (UniProt P10275); test: qHTS assay to identify small molecule antagonists of the androgen receptor (AR) signaling pathway using the MDA cell line (AID 743042; note: nearly all actives have a fitted effect of over 55% in size; note: potency is the fitted concentration of half-maximal effect)
In short: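 Antagonist mode: compounds plus R1881 agonist added to MDA-kb2 AR-luc cells, incubated 16 h at 37C. Luciferase reporter luminescence quantified, with multiplexed CellTiter-Fluor readout for cell viability.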

[5] = qHTS assay to identify small molecule antagonists of the thyroid receptor (TR) signaling pathway - cell viability counter screen (AID 743064); note: nearly all actives have a fitted effect of over 50% in size; note: potency is the fitted concentration of half-maximal effect
In short: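 Counter screen for cytotoxicity: compound plus T3 (1 nM final) on GH3.TRE-Luc cells, 23.5 h at 37 °C, then fluorescence viability readout with CellTiter-Fluor.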

[6] = qHTS assay for identifying genotoxic compounds that show differential cytotoxicity against isogenic chicken DT40 cell lines with known DNA damage response pathways - wild type cell line (AID 743012); note: nearly all actives have a fitted effect of over 60% in size; note: potency is the fitted concentration of half-maximal effect
In short: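 Parental DNA repair-proficient DT40 cells, 300 per well, were pre-incubated ~0.5 h at 37 C/5% CO2, pin-dosed with compounds in DMSO, then incubated 40 h. Viability was read as CellTiter-Glo luminescence after 30 min at room temperature.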

[7] = qHTS assay for identifying genotoxic compounds that show differential cytotoxicity against isogenic chicken DT40 cell lines with known DNA damage response pathways - Rev3 mutant cell line (AID 743014); note: nearly all actives have a fitted effect of over 55% in size; note: potency is the fitted concentration of half-maximal effect
[8] = qHTS assay for identifying genotoxic compounds that show differential cytotoxicity against isogenic chicken DT40 cell lines with known DNA damage response pathways - Rad54/Ku70 mutant cell line (AID 743015); note: nearly all actives have a fitted effect of over 60% in size; note: potency is the fitted concentration of half-maximal effect
[9] = qHTS assay to identify small molecule antagonists of the androgen receptor (AR) signaling pathway using the MDA cell line - cell viability counter screen (AID 743041; note: nearly all actives have a fitted effect of over 45% in size; note: potency is the fitted concentration of half-maximal effect)
In short: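 Cells were plated at 3,000 per well and left 5 h. Compounds in DMSO were then pinned in, followed by R1881. After 16 h at 37C, CellTiter-Fluor fluorescence gave viability.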

[10] = target: Androgen receptor (Homo sapiens) (UniProt P10275); test: qHTS assay to identify small molecule agonists of the androgen receptor (AR) signaling pathway using the MDA cell line (AID 743040; note: nearly all actives have a fitted effect of over 20% in size)
In short: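 Cells plated, 5 h at 37C/0% CO2; compound or DMSO pinned; 16 h at 37C; ONE-Glo added; luminescence measured after 30 min at room temperature. Reporter line: MDA-kb2 with MMTV-luciferase responsive to AR and GR.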

Measured: Potency

Sequence of Androgen receptor (Homo sapiens) (P10275 whole entry, looked up): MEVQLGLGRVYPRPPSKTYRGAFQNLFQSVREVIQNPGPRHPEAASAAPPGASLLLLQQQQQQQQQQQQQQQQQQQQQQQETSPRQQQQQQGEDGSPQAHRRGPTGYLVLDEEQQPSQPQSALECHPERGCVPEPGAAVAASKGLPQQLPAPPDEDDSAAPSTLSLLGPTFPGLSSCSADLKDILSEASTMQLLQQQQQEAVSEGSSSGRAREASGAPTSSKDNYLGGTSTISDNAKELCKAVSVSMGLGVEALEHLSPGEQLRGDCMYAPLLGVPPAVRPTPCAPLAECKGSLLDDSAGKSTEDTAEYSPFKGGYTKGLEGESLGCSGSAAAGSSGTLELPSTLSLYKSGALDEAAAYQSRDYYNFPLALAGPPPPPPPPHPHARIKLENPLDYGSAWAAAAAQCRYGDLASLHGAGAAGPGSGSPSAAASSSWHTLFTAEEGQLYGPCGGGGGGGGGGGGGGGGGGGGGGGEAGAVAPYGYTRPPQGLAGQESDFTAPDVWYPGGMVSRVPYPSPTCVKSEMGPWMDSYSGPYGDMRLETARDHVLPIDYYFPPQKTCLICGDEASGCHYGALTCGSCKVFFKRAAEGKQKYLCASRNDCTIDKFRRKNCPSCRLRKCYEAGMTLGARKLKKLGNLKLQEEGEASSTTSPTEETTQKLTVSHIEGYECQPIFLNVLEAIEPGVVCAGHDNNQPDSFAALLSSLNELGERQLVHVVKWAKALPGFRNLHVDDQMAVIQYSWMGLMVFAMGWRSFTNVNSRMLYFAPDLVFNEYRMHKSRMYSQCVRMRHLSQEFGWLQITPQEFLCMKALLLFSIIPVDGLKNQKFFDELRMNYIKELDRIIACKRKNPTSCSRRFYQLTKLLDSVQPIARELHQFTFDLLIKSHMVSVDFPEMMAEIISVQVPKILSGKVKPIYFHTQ

Nc1ccccc1C(=O)Oc1ccc2ccccc2c1
inactive: [1] | [2] | [3] | [4] | [5]

CN(C)S(=O)(=O)N(SC(F)(Cl)Cl)c1ccccc1
active: [6] 0.109 µM | [7] 0.154 µM | [8] 0.109 µM | [2] 3.47 µM | [9] 24.3 µM | [5] 1.22 µM

CC(C)(C)c1cc([N+](=O)[O-])cc(C(C)(C)C)c1O
active: [6] 6.86 µM | [7] 10.9 µM | [8] 7.7 µM | [2] 5.49 µM | [9] 12.2 µM | [5] 12.2 µM

O=[N+]([O-])c1c2ccccc2cc2ccccc12
inactive: [1] | [2]

O=C(O)COc1nc(Cl)c(Cl)cc1Cl
inactive: [1] | [9]

Cc1c(Cl)c(=O)oc2cc(OP(=O)(OCCCl)OCCCl)ccc12
inactive: [1] | [2]

c1ccc(OCC2CO2)cc1 (centres undefined)
inactive: [1] | [5]

Nc1ccc(Sc2ccc(N)cc2)cc1
active: [8] 62.9 µM
inactive: [1] | [2] | [5]

COP(=O)(OC)SCn1c(=O)oc2cc(Cl)cnc21
inactive: [2] | [10]
active: [1] 49 µM | [4] 48.6 µM

O=c1oc2ccccc2c(O)c1Cc1c(O)c2ccccc2oc1=O
not listed: [1] | [9]
inactive: all other assays above

CCc1nn(C)c(C(=O)NCc2ccc(C(C)(C)C)cc2)c1Cl
active: [6] 0.077 µM | [7] 0.0863 µM | [8] 0.0545 µM | [2] 0.195 µM | [9] 0.0863 µM

CN(C)C1CSSSC1
inactive: [1] | [2] | [9] | [5]
active: [8] 21.7 µM

Nc1ccc(Cc2ccc(N)c(Cl)c2)cc1Cl
active: [1] 53.1 µM | [6] 74.4 µM | [5] 52.7 µM
inactive: [9]

O=C(CBr)c1ccc(O)cc1
inactive: [1] | [2] | [5]
active: [7] 68.6 µM

O=C(CCCN1CCC2(CC1)C(=O)NCN2c1ccccc1)c1ccc(F)cc1
active: [6] 29.8 µM
inactive: [1] | [9]

S=C=Nc1cccc2ccccc12
inactive: [1] | [2] | [10] | [9] | [5]
active: [7] 60.5 µM

[CH3][Hg][Cl]
inactive: [2] | [10] | [9] | [4]
active: [1] 19.5 µM | [8] 48.4 µM | [5] 0.861 µM

CCCCCCCCCBr
inactive: [1] | [8] | [2] | [9] | [5]

Cc1ccc(OP(=O)(Oc2ccccc2)Oc2ccccc2)cc1
inactive: [1] | [2] | [10] | [4] | [5]

Fc1cccc(Cl)c1CCl
inactive: [1] | [8] | [2] | [9] | [5]

c1ccc(Nc2ccc3ccccc3c2)cc1
inactive: [1] | [9]
active: [7] 54.2 µM | [8] 60.8 µM | [5] 60.8 µM

ClC1=C(Cl)[C@]2(Cl)[C@H]3[C@H]([C@H]4C=C[C@H]3C4)[C@@]1(Cl)C2(Cl)Cl
inactive: [1] | [2] | [9]
active: [8] 61.1 µM

C1CCC2CCCCC2C1 (centres undefined)
inactive: [6] | [7] | [8] | [2] | [9] | [5]

Cc1cc(SCc2sc(-c3ccc(C(F)(F)F)c(F)c3)nc2C)ccc1OCC(=O)O
active: [6] 54.5 µM | [7] 34.4 µM | [8] 54.5 µM | [2] 38.9 µM

Cc1cc(C(F)(C(F)(F)F)C(F)(F)F)ccc1NC(=O)c1cccc(I)c1C(=O)NC(C)(C)CS(C)(=O)=O
active: [7] 43.5 µM
inactive: [1] | [2] | [9] | [5]

CC(C)CCCCCCCOP(=O)(Oc1ccccc1)Oc1ccccc1
active: [5] 27.4 µM
inactive: [1] | [2]

COC12CC[C@@]3(C[C@@H]1C(C)(O)C(C)(C)C)[C@H]1Cc4ccc(O)c5c4[C@@]3(CCN1CC1CC1)[C@H]2O5 (some centres undefined)
active: [6] 54.1 µM | [7] 60.7 µM | [8] 48.2 µM | [2] 54.6 µM | [9] 60.7 µM | [5] 21.5 µM

CCOC(=O)OC1=C(c2cc(C)ccc2C)C(=O)NC12CCC(OC)CC2 (centres undefined)
inactive: [1] | [2]

CC(=O)Nc1ccc2c(c1)Cc1ccccc1-2
inactive: [1] | [2] | [5]

CCCCCCCCc1ccc(O)cc1
inactive: [3] | [10] | [4]
active: [6] 21.8 µM | [8] 25.2 µM | [5] 46.1 µM

CC(C)(C)C(O)/C(=C\c1ccc(Cl)cc1Cl)n1cncn1 (centres undefined)
inactive: [9]
active: [6] 18.6 µM | [5] 83 µM

O=C(O)C1C2CCC(O2)C1C(=O)O (centres undefined)
inactive: [6] | [2] | [9] | [5]

COc1ccc(N)cc1N
active: [6] 11.7 µM | [7] 3.98 µM and 5.87 µM | [2] 16 µM and 18.7 µM | [5] 37 µM

O=C(Nc1ccc2[nH]ccc2c1)c1cc2cc(F)ccc2n1Cc1cccc(F)c1
active: [6] 19.3 µM | [8] 17.2 µM | [2] 49 µM | [5] 10.9 µM
